Test results taken from PubChem BioAssay AID493231 (Broad Institute, 2011).
Measured potencies and affinities stand elsewhere. Calls of active or inactive are those of the source. The rule behind the calls is not given here.

molecular target: Acyl-homoserine lactone acylase PvdQ (Pseudomonas aeruginosa (strain ATCC 15692 / DSM 22644 / CIP 104116 / JCM 14847 / LMG 12228 / 1C / PRS 101 / PAO1)) (UniProt Q9I194); test: P. aeruginosa PvdQ acylase inhibitors, dose response, biochemical, fluorescence, plate reader and imaging, cherry-picks (AID 493231); details: purified PvdQ acylase, fluorogenic substrate; series mostly up to 10 µM;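 note: more negative values mean stronger inhibition of the acylase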
Sequence (Q9I194 whole entry, looked up): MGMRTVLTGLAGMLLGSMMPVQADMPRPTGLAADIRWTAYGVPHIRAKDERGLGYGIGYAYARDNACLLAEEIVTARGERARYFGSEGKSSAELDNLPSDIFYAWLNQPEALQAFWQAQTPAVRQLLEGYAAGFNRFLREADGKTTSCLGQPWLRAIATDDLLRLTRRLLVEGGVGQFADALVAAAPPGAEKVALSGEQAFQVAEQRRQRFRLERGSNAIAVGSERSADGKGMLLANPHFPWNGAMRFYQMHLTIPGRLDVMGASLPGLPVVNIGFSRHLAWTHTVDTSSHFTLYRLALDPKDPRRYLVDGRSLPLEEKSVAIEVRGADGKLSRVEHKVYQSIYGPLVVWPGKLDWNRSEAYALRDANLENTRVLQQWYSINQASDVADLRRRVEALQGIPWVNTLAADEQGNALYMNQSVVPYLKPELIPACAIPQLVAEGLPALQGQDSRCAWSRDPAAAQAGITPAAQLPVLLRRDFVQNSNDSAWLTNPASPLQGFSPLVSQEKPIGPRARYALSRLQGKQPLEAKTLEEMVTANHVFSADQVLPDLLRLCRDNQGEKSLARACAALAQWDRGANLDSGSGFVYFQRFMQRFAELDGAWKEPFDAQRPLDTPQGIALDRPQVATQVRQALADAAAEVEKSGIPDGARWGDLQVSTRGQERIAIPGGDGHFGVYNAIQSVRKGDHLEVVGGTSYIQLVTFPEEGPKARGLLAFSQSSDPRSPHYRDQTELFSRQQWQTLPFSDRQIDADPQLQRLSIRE

outcome, inactive:
Cc1nn(S(=O)(=O)c2ccccc2)c(C)c1S(=O)(=O)N1CCOCC1
N#C/C(=C\c1ccc([N+](=O)[O-])cc1)c1ccccn1
CSCCC(NC(=O)c1ccc([N+](=O)[O-])cc1Cl)C(=O)OCC(=O)N(C)C (stereo not given)
Cc1nc(N2CCNCC2)c2c3c(sc2n1)CCCC3
COc1ccccc1CNS(=O)(=O)CCNCCc1ccccc1
CCOc1ccc(NC(=S)NCc2cccnc2)cc1
CCOC(=O)/C(C#N)=C/c1c(N2CCCCCC2)nc2ccccn2c1=O
O=C(CCc1c[nH]c2ccccc12)N/N=C/c1ccc2c(c1)OCO2
N#Cc1cc([N+](=O)[O-])ccc1Oc1cccc(/C=N/NC(=O)c2ccc(Cl)cc2)c1
Cc1nc2ccc(S(=O)(=O)Nc3ccc(-c4nc5cccnc5s4)cc3)cc2s1
CC(=O)N/N=C/c1c(C)[nH]n(-c2ccccc2)c1=O
O=C(/C=C/c1ccc(Br)cc1)c1ccco1
Cc1ccc(-c2nc3ccsc3c(=O)o2)cc1
COc1cc2nc(CN3CCN(S(=O)(=O)c4c(F)cccc4F)CC3)[nH]c(=O)c2cc1OC
CCOC(=O)C(Oc1ccc(=O)[nH]n1)C(C)=O (stereo not given)
NC(=O)c1oc2ccccc2c1NC(=O)Cc1ccccc1
Cc1ccc(C(=O)/C=C/Nc2cccc([N+](=O)[O-])c2)o1
CS(=O)(=O)c1ccc(Cl)c(NC(=O)COC(=O)c2ccc(F)cc2Cl)c1
CCn1c(Cc2ccccc2)nnc1SCC(=O)Nc1ccccc1
COc1ccc(-c2nn(-c3ccccc3)cc2/C=C2/SC(=S)N(CCC(=O)O)C2=O)cc1
O=C1N(c2ccccc2)C[C@@H]2C[C@@H](c3cc4ccccc4o3)N3CCC[C@@]123
CC[N+](CC)(CC)C/C=C/CN1CCCCC1
CN(C)CCCN(Cc1cc2cc3c(cc2[nH]c1=O)OCO3)C(=S)Nc1cccc(Cl)c1
COCCNC(=O)c1cc2nc(-c3ccccc3)cc(C)n2n1
COc1ccc(CN2CCCC(C(=O)c3cccc(OC(C)C)c3)C2)cc1Cn1cccn1 (stereo not given)
CC(=O)c1c(C)[nH]c(C(=O)COC(=O)c2cccs2)c1C
C/C(CCC1CC(C)OC1=O)=N/Nc1nc(-c2ccccc2)cs1 (stereo not given)
C(=C\c1nnc(-c2cccs2)o1)/c1ccccc1
COc1ccc(CCNC(=O)c2cccc(S(=O)(=O)N3CCc4ccccc4C3)c2)cc1
Cc1cc(=O)[nH]c(SCC(=O)Nc2ccc(Br)cn2)n1
CN(C(=O)CCn1c(=S)oc2ccccc21)c1ccc(F)cc1
Cc1ccc(-c2nc(CN(C)Cc3cccc4cnccc34)c(C)o2)s1
Clc1ccc2nc(-c3ccc4c(c3)OCO4)cn2c1
COc1ccc(-c2cn3cc(C)ccc3n2)cc1F
Cn1c(=O)c2c(ncn2CC(=O)OCC(=O)NCc2ccc(Cl)cc2)n(C)c1=O
